NPC1 promoter act = qHTS Assay for NPC1 Promoter Activators | Huh7 NPC1 promoter luciferase reporter, 24 h | 2.4% of 320,000 active | Potency, µM (doses to about 9.22 µM), inactives show at the top dose activation, actives largely listed as activators; also: % of control where 0% means no effect; nearly all actives have a fitted effect of over 60% in size
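NPC1 promoter–luciferase Huh7 cells; 24 h compound; luminescence.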
SMN2 splice enh = qHTS Assay for Enhancers of SMN2 Splice Variant Expression; Potency, µM (series often up to 46.1 µM), for inactives: at the top dose activity change, positive = activation, usual class: activators; HEK293 SMN2-luciferase splicing reporter, luminescence, 30-36 h; 2.8% of 210,000 active; AID 1458, 2008; also: % of control where 0% means no effect; nearly all actives have a fitted effect of over 55% in size
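HEK293 cells carry an SMN2 […]–luciferase reporter in which exon 7 inclusion puts luciferase in frame. Cells were plated 10-12 h before compound addition, then incubated 30-36 h at 37C. ONE-Glo luminescence was read; sodium butyrate at 4.5 mM final served as control.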
Rab9 prom act = qHTS Assay for Rab9 Promoter Activators | Huh7 Rab9 promoter-luciferase reporter, luminescence, 24 h | Potency, µM (series often up to 9.22 µM), for inactives: at the top dose activation, negative = inhibition, most hits filed as activators | 2.8% of 320,000 active; also: % of control where 0% means no effect; nearly all actives have a fitted effect of over 60% in size
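Quantitative HTS format; Huh7 Rab9-luciferase reporter cells (1500/well) receive compound 2 h post-plating, incubate 24 h at 37 °C, then get luciferase reagent for 10 min before luminescence reading.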
FLuc modulator = qHTS profiling assay for firefly luciferase inhibitor/activator using purifed enzyme and Km concentrations of substrates (counterscreen for miR-21 project); Luciferin 4-monooxygenase (Photinus pyralis), P08659; purified FLuc, Km substrates, luminescence inhibition; Potency, µM (series often up to 57.5 µM), for inactives: at the top dose activity change, negative = inhibition, hits mostly inhibitors; 6.9% of 360,000 active; AID 588342, 2011;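 also: plate controls were vehicle for no effect and reference inhibitor for full effect; nearly all actives have a fitted effect of over 55% in size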
Target sequence (P08659 whole entry, looked up): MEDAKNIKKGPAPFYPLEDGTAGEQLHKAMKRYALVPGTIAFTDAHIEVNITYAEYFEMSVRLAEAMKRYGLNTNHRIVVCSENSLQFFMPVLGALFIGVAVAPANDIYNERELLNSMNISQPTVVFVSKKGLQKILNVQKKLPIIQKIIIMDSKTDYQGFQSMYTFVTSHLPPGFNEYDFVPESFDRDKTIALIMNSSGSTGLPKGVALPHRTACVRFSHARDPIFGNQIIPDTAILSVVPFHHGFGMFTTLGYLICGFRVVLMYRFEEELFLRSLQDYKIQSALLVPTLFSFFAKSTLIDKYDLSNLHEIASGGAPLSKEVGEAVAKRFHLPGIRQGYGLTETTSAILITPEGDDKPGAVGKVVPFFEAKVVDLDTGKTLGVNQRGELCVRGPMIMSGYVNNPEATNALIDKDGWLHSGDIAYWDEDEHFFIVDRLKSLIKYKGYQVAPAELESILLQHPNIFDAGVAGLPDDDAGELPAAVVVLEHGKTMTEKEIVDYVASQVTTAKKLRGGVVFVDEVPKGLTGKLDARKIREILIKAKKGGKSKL
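Purified P. pyralis luciferase, 10 nM final, with Km-level 10 uM D-luciferin and 10 uM ATP in 50 mM Tris acetate pH 7.5, 10 mM Mg acetate, 0.01% Tween-20, 0.05% BSA; 6-point qHTS titration about 60 µM downward; luminescence read.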
ELG1 genotox = qHTS screen for small molecules that induce genotoxicity in human embryonic kidney (HEK293T) cells expressing luciferase-tagged ELG1. HEK293T ELG1-luciferase reporter, luminescence, 16 h. Potency, µM (top dose mostly 46 µM), inactives show at the highest dose activity change, positive = activation, most hits filed as activators. 1.3% of 330,000 active. AID 504466, 2011; also: % of control where 0% means no effect; nearly all actives have a fitted effect of over 60% in size
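ELG1-luciferase HEK293T cells, 2,000/well; compound pinned in; 16 hr, 37 °C, 5% CO2; ONE-Glo, 30 min RT; luminescence on CCD imager.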
KinaseGlo FLuc = Counterscreen for Luciferase (Kinase-Glo TM) Inhibition; Potency, µM (top dose mostly 38.3 µM), without a hit: top-dose activity change, negative = inhibition, most hits filed as inhibitors; Luciferin 4-monooxygenase (Photuris pensylvanica), Q27757; 0.28% of 200,000 active; Kinase-Glo luciferase, ATP luminescence, 8 min; also: % is scaled to controls: 0 for no effect and ±100 for the full control effect; nearly all actives have a fitted effect of over 60% in size
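Luminescence was the read-out, taken after 8-minute incubation at ambient temperature. Luciferase turned over luciferin with 10 uM ATP in imidazole pH 7.2 buffer containing KCl, MgCl2, Tween 20 and BSA.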
Starred values were filed as active, the others as inactive; ? = inconclusive; . = no result shown; [ ] = remark or other dose. The list is not random: actives were taken first. Their share in the collection is about 7.5%. Calls follow the shape of the dose curve; as a rule, active = well fitted curve in the direction sought with a large enough effect; inconclusive = small, poorly fitted or top-dose-only effect, or another doubt; inactive = no such curve, though single readings can be large; an effect the other way counts as inactive or inconclusive. Potency is read from the fitted curve at half-maximal effect.

SMILES	NPC1 promoter act	SMN2 splice enh	Rab9 prom act	FLuc modulator	ELG1 genotox	KinaseGlo FLuc
CC(C)C(=O)Nc1cccc(C(=O)Nc2nnc(C(F)(F)F)s2)c1	.	14%	.	17µM*	.	.
NC(=O)c1sc2nc3c(c(-c4ccc(Cl)cc4)c2c1N)CCCC3	-4%	26%	-3%	3%	-34%	-4%
Cc1ccc(SCCc2cc[n+](CC(=O)c3ccccc3)cc2)cc1	29%	.	?	19µM*	?	0%
CCN(CC(=O)Nc1ccccc1C(F)(F)F)C(=O)c1oc2ccc(OC)cc2c1C	6%	.	-2%	17µM*	?	.
Cc1ccc(O)c(-c2cc(-c3ccc(F)cc3)no2)c1	-33%	.	-33%	0.95µM*	2.1µM*	.
CCC(C)NC(=O)Cn1c(=O)n(CCCCCC(=O)NCc2ccccc2Cl)c(=O)c2sccc21 (stereo unspecified)	.	2%	.	-10%	.	.
COc1ccccc1N1CCN(C(=O)c2nc(SC)ncc2Cl)CC1	.	-12%	.	1%	.	.
COc1ccccc1CNC(=O)COC(=O)CSc1ccc(C)c(C)c1	-1%	.	3%	1%	2%	.
COc1ccc2c(=O)c3c(=O)n(Cc4ccco4)c(-c4ccco4)nc3oc2c1	2%	-9%	-3%	?	5%	-10%
COc1ccc2oc(=O)c(C(=O)N3CCN(c4ccccc4)CC3)cc2c1	3%	15%	3%	?	28%	-4%
Cc1ccc2cc3c(nc2c1)OCC3	4%	.	1%	-29%	9%	.
N/C(=N\OC(=O)Cc1ccc(Cl)cc1)c1ccccn1	29%	12%	28%	9.5µM*	16µM*	0%
COc1ccc(-c2cc(C(=O)Nc3ccc(S(=O)(=O)Nc4ncccn4)cc3)c3ccccc3n2)cc1	4%	.	3%	4.8µM*	15%	.
Cc1cc(NC(=O)c2ccc3nc(-c4ccccc4)c(-c4ccccc4)nc3c2)no1	-7%	19%	-8%	0%	11%	-2%
Cc1ccc(NC(=O)c2ccc(OC(=O)COc3cccc(Cl)c3)cc2)cc1	2.8µM*	25µM*	2.8µM*	?	?	3%
O=C(O)c1cccc(CSc2nnc(-c3ccc(Cl)cc3)o2)c1	-1%	.	-1%	19µM*	17%	.
COc1ccccc1CCN1CCCC(CN(C)C(=O)c2ccoc2)C1 (stereo unspecified)	-3%	.	-4%	2%	-2%	.
CCC(NC(=O)c1cc(COc2ccc(OC)cc2Cl)on1)c1ccncc1 (stereo unspecified)	25%	.	?	12µM*	16%	.
COc1ccc(C)cc1NC(=O)CNC(=O)c1sc2ccccc2c1Cl	4%	.	-3%	1%	15%	.
CCCC[C@@H]1C[C@H]1C(NS(=O)(=O)c1cccc2cccnc12)c1ccc(-c2ccccc2)cc1 (stereo partly specified)	.	-7%	.	.	.	1%
O=C(NCc1ccccn1)c1cc(-c2ccc(-c3ccccc3)cc2)nc2ccccc12	2.2µM*	.	3.5µM*	0.38µM*	-8%	.
Cc1cccc(Cn2c(=O)n(Cc3ccc4c(c3)OCO4)c(=O)c3oc4ccccc4c32)c1	.	.	.	-3%	.	.
O=C(NCc1ccccc1Cl)c1ccc(Cn2c(SCc3ccccc3)nc3cccnc32)cc1	.	.	.	5.4µM*	.	.
O=C(NCc1ccccc1Cl)c1ccc(NC(=O)c2nsc3ccccc23)cc1	.	.	.	3.8µM*	.	.
COc1cc(/C=C/C(=O)NC(=O)c2ccccc2O)ccc1OC(C)=O	?	.	?	3µM*	?	.
SMILES	NPC1 promoter act	SMN2 splice enh	Rab9 prom act	FLuc modulator	ELG1 genotox	KinaseGlo FLuc
c1cc(-c2cccs2)nc(-c2cccs2)c1	8%	20%	4%	15µM*	11%	-6%
CC(C)(C)c1cc(-c2nc(N)nc(N)n2)cc(C(C)(C)C)c1	0%	-2%	-1%	-16%	0%	1%
CCc1sc(C(=O)Nc2ncccc2C)cc1C	22%	.	25%	?	23%	.
CC1=NOC(=O)/C1=C/c1ccc(O)c(Cl)c1	0%	.	-7%	?	0%	.
CCOc1ccc(-n2nc3ccc(N)cc3n2)cc1	?	.	14%	0.76µM*	?	.
O=C(CSc1nnc(CNC(=O)c2c(F)cccc2Cl)o1)NCc1ccccc1	0%	.	2%	0%	2%	.
Cc1c(C(=O)NC2=NCCS2)oc2ccccc12	?	2.8µM*	?	3µM*	?	?
CC(=O)Nc1ccccc1C(=O)C(=O)O	2%	4%	0%	-2%	1%	1%
CCOC(=O)C1(C/C(C)=N/NC(N)=O)CC(C)OC1=O (stereo unspecified)	1%	?	4%	1%	-1%	-3%
Nc1ccc(Oc2cc(N)cc(Oc3ccccc3)c2)cc1	2µM*	.	?	6µM*	?	.
CCN=c1scc(-c2ccccc2)n1/N=C/c1ccccn1	0.35µM*	14µM*	0.56µM*	0.6µM*	?	-5%
Cc1cc(C)n(CC(=O)Nc2ccc3c(c2)OCO3)c(=O)c1C#N	0%	.	11%	1%	-1%	.
CC1(C)O[C@H]2[C@@H](O1)[C@@H](C(=O)Nc1ccccc1C(F)(F)F)O[C@@H]1OC(C)(C)O[C@@H]12	.	12%	.	0%	.	.
CCN(CC)S(=O)(=O)c1nnc(NC(=O)COc2ccc(Cl)cc2)s1	.	.	.	2.4µM*	.	.
COc1cc(CN2CCN(C(=O)c3ccc(-c4ccccc4)cc3)CC2)cc(OC)c1OC	6%	.	12%	21µM*	?	-2%
CC(OC(=O)c1ccc(NC(=O)CC#N)cc1)C(=O)Nc1ccc(Oc2ccccc2)cc1 (stereo unspecified)	1%	.	3%	1%	1%	.
CCOC(=O)CSc1nnc(NC(=O)c2cccc([N+](=O)[O-])c2)s1	0%	-1%	-3%	11µM*	-1%	-2%
c1csc(-c2cnc3ccccc3n2)c1	4µM*	?	?	11µM*	?	-6%
COc1cc(/C=N/NC(=O)COc2ccc(C)cc2)ccc1OC(=O)c1cccs1	-2%	-15%[1.84 µM]	2%	11µM*	11%	-3%
O=C(Nc1ccc2c(c1)oc1ccccc12)N1CCOCC1	3.5µM*	?	3.5µM*	12µM*	?	-6%

Screening data: PubChem BioAssay, National Center for Advancing Translational Sciences (NCATS)
